# PubChem BioAssay (NCATS)
# Records with an inconclusive call do not appear. Activity calls are given as the source filed them. Calls follow the shape of the dose curve; as a rule, active = well fitted inhibition curve with a large enough effect; inconclusive = small, poorly fitted or top-dose-only effect; inactive = flat fitted curve, though single readings scatter.
# System: CRL-7250
# Experiment: qHTS assay to identify novel small-molecules to repurpose for Merkel cell carcinoma treatment (AID 1296009); also: nearly all actives have a fitted effect of over 60% in size
# Settings: MCC and control cell lines, CellTiter-Glo viability, 72 h; series mostly up to 92 µM; activity change, negative = cytotoxicity: at the top concentration
# How it was run: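 72 hr, 37 degree celsius; NPC 8-pt / MIPE 11-pt dose response; compound pinned in DMSO; CellTiter-Glo, 10 min RT, luminescence; normalized to no-cell and DMSO controls.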
row,Compound,outcome
1,CC(C)C1NC(=O)C(CC2(O)c3ccccc3N3C(=O)C(Cc4ccccc4)NC32)NC1=O (stereo not given),inactive [at 17.4 µM]
2,C=C(C(=O)O)C1CC2=C(C)CCCC2(C)C[C@@H]1O (stereo not given in full),inactive
3,CCOC(=O)CCNc1cc(N2CCc3ccccc3CC2)nc(-c2cccnc2)n1,inactive
4,CC1=CC2/C=C(\C)CCC(O)C(=O)C(O)CC(=O)C23C(=O)NC(CC(C)C)C3C1C (stereo not given),inactive [at 17.4 µM]
5,C=C1CC2C3(C)C(O)CC(=O)C(C)(C)C3C(OC(C)=O)C(OC(C)=O)C2(C)C2C(=O)OC(C)(C(=O)OC)C(=O)C12C (stereo not given),inactive [at 17.4 µM]
6,CC(C)=C1CC2C(CCC2(C)O)C(C)(O)CC1=O (stereo not given),inactive
7,O=C(CN1C(=O)C2(CCCC2)NCC1c1cc(F)cc(F)c1)Nc1ccc2c(c1)CC1(C2)C(=O)Nc2ncccc21 (stereo not given),inactive
8,COc1c2c(c(C)c3c1C(=O)OC3)OC1(C)CC(O)C34OC(OC)(CC(OC(C)=O)C3(C)C1C2)OC4(C)C (stereo not given),inactive [at 17.4 µM]
9,CCn1nnnc1NCc1ccc(C(C)C)cc1,inactive
10,CC(=O)c1cc2c(cc1O)OC(C)(C)C=C2,inactive
11,C/C=C(\C)C(=O)OC[C@H]1O[C@@H](O[C@H]2[C@@H](O[C@H]3O[C@H](CO)[C@@H](O)[C@H](O)[C@H]3O[C@@H]3O[C@H](CO)[C@@H](O)[C@H](O)[C@H]3O)O[C@H](COC(=O)/C(C)=C/C)[C@@H](O)[C@@H]2O)[C@H](O)[C@@H](O)[C@@H]1O,inactive [at 9.27 µM]
12,CC(C)CC(=O)OC[C@@]1(O)C[C@@]23CC[C@H]4[C@@](C)(CCC[C@@]4(C)C(=O)O)[C@@H]2CC[C@@H]1C3,inactive [at 17.4 µM]
13,CN1CCCC1Cc1c[nH]c2ccc(CCS(=O)(=O)c3ccccc3)cc12 (stereo not given),inactive
14,COc1cc(C)c(C(=O)OC2C(C)OC(OC3CCC(C)C4C3C=C(C)C3/C(C)=C\CC/C(C)=C/C5(C)C=C(C(=O)O)C(C)CC56OC(=O)/C(=C(\O)C34C)C6=O)C(O)C2O)c(OC)c1 (stereo not given),inactive [at 9.27 µM]
15,O=C(O)c1ccc(OC2OC(CO)C(O)C(O)C2O)cc1 (stereo not given),inactive
16,O=C(O)CC1(O)C(=O)Nc2ccccc21 (stereo not given),inactive [at 92 µM]
17,C[C@@H]1CC[C@]2(C(=O)O[C@@H]3O[C@H](CO[C@@H]4O[C@H](CO)[C@@H](O)[C@H](O)[C@H]4O)[C@@H](O)[C@H](O)[C@H]3O)CC[C@]3(C)C(=CCC4[C@@]5(C)CC[C@H](O)[C@](C)(C(=O)O)C5CC[C@]43C)[C@@H]2[C@]1(C)O (stereo not given in full),inactive [at 9.27 µM]
18,Fc1ccc(-c2nc(C3CCNCC3)sc2-c2ccnc(NC3CC3)n2)cc1,inactive
19,CC1(C)OC[C@H](NC(=O)Nc2ccc(Br)cc2Br)[C@H](c2ccccc2)O1,inactive
20,NC(=O)[C@H](O[C@@H]1O[C@H](CO)[C@@H](O)[C@H](O)[C@H]1O)c1ccccc1,inactive
21,O=C(Nc1ccc2[nH]ncc2c1)C1CCC1,inactive
22,C/C=C(\C)C1C(C)=CC2CCC(OS(=O)(=O)O)C(C)C2C1/C=C/C=C/C(=O)O (stereo not given),inactive [at 17.4 µM]
23,Cn1nccc1-c1ccccc1Oc1ccc(S(=O)(=O)Nc2nccs2)cc1C#N,inactive
24,C[C@@H]1O[C@@H](O[C@H]2[C@H](O[C@H]3CC[C@@]4(C)C(CC[C@]5(C)C4CC=C4C6CC(C)(C)CC[C@]6(C(=O)O[C@@H]6O[C@H](CO[C@@H]7O[C@H](CO)[C@@H](O[C@@H]8O[C@@H](C)[C@H](O)[C@@H](O)[C@H]8O)[C@H](O)[C@H]7O)[C@@H](O)[C@H](O)[C@H]6O)CC[C@]45C)[C@]3(C)CO)OC[C@H](O)[C@@H]2O)[C@H](O)[C@H](O)[C@H]1O (stereo not given in full),inactive [at 9.27 µM]
25,COc1cc(C[C@H]2COC(=O)[C@@H]2Cc2ccc(O)c(OC)c2)ccc1O,inactive
